Reference: PubChem BioAssay (EPA / NIEHS)
Results filed as inconclusive are left out. Active and inactive are the calls of the source. Rule for the calls, unless noted: active = hit-call score of the fitted dose curve at least 0.9, where 1 is the maximum; inactive = score below 0.9.

Columns and labels:
[1] = biological target: Glucocorticoid receptor (Homo sapiens) (UniProt P04150); assay: ATG_GR_TRANS: Attagene TRANS-FACTORIAL HepG2 Assay for human Glucocorticoid Receptor (GR) (AID 2282978; active = hit-call score of the fitted dose curve at least 0.9, where 1 is the maximum;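 note: activators score as hits since higher reporter transcript over DMSO is fitted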); details: HepG2 Attagene TRANS GR reporter, mRNA transcription
Sequence of Glucocorticoid receptor (Homo sapiens) (P04150 whole entry, looked up, the tested form may be a part): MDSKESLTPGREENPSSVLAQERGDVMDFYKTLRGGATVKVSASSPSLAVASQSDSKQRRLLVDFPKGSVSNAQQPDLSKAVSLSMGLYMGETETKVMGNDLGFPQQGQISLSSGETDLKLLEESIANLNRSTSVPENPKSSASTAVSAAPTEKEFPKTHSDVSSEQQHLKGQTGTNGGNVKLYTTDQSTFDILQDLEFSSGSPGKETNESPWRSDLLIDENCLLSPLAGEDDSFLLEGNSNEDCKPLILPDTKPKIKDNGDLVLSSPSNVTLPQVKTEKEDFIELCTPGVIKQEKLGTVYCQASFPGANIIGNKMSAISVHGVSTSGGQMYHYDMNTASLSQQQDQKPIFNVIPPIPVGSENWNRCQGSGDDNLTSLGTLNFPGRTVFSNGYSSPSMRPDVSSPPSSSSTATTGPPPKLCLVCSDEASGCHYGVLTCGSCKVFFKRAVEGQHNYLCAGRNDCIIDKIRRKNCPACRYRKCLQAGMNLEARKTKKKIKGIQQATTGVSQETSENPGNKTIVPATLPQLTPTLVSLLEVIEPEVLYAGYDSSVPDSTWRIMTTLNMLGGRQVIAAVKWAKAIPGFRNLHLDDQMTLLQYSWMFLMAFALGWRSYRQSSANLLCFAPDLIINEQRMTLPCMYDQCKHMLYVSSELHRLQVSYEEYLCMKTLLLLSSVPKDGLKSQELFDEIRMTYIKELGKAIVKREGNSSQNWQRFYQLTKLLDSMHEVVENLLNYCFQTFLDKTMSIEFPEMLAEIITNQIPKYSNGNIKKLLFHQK
In short: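 HepG2 transient transfection, multiple reporter units, GAL4-UAS under NR-GAL4 chimera control. 24 h treatment. Reporter mRNA by RT-PCR/CE fluorescence, DMSO as negative control.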

[2] = biological target: Bile acid receptor (Homo sapiens) (UniProt Q96RI1); assay: ATG_FXR_TRANS: Attagene TRANS-FACTORIAL HepG2 Assay for Farnesoid X Receptor (FXR) (AID 2282979; active = hit-call score of the fitted dose curve at least 0.9, where 1 is the maximum;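 note: hits raise reporter mRNA above DMSO so AC50 marks FXR activation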); details: HepG2 Attagene TRANS FXR-GAL4 reporter transcription
Sequence of Bile acid receptor (Homo sapiens) (Q96RI1 whole entry, looked up, the tested form may be a part): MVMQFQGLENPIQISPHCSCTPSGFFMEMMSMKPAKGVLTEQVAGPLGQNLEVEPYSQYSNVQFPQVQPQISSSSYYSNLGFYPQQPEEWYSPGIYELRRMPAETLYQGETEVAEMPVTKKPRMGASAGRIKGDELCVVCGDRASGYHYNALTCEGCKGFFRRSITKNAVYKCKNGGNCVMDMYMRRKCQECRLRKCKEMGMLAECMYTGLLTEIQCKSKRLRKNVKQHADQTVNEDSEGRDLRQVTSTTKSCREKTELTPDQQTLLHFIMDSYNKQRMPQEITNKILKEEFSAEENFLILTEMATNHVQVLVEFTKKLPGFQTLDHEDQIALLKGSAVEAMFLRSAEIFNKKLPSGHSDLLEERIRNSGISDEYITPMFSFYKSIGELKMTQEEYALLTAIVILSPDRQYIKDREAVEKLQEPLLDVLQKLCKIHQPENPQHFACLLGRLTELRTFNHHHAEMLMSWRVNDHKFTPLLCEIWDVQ
In short: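 HepG2 cells transiently transfected with reporter constructs in which a chimeric FXR-GAL4 protein drives a GAL4-UAS reporter; 24 h compound exposure. Reporter mRNA measured by RT-PCR, FAM labelling, HpaI digestion and capillary electrophoresis; gain-of-signal versus DMSO.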

[3] = biological target: Oxysterols receptor LXR-beta (Homo sapiens) (UniProt P55055); assay: ATG_LXRb_TRANS: Attagene TRANS-FACTORIAL HepG2 Assay for human Liver X Receptor beta (LXRb) (AID 2282981; active = hit-call score of the fitted dose curve at least 0.9, where 1 is the maximum); details: HepG2 Attagene TRANS GAL4-LXRb reporter, mRNA
Sequence of Oxysterols receptor LXR-beta (Homo sapiens) (P55055 whole entry, looked up, the tested form may be a part): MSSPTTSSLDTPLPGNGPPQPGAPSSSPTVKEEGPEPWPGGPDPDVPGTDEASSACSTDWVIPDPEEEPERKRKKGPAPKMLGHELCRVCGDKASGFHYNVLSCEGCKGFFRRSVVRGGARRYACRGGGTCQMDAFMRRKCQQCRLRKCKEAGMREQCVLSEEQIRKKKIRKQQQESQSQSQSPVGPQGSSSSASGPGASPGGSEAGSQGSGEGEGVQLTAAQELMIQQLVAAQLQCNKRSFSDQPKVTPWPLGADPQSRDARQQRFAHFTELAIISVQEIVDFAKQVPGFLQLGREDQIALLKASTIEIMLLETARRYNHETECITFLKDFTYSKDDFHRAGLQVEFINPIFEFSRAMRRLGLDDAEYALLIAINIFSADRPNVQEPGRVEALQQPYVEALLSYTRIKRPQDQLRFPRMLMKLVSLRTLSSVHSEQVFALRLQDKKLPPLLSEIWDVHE
In short: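 Multiplexed reporter assay, HepG2, 24 h dosing. Fluorescence of labelled RT-PCR products after capillary electrophoresis gives transcript level; positive fitting direction relative to DMSO.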

[4] = ATG_M_06_TRANS: Attagene TRANS-FACTORIAL HepG2 Assay for M06 Transcription Factor (Internal Marker) (AID 2282983; active = hit-call score of the fitted dose curve at least 0.9, where 1 is the maximum); details: HepG2 Attagene TRANS M06 internal marker reporter
In short: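 In this multiplexed HepG2 system, compounds are incubated 24 h with cells carrying GAL4-UAS reporter units. Reporter RNA is amplified and resolved by capillary electrophoresis, and induction is scored against DMSO.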

[5] = ATG_M_32_TRANS: Attagene TRANS-FACTORIAL HepG2 Assay for M32 Transcription Factor (Internal Marker) (AID 2282984; active = hit-call score of the fitted dose curve at least 0.9, where 1 is the maximum;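 note: transcript level of a background control reporter unit measured by RT-PCR and capillary electrophoresis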); details: HepG2 Attagene TRANS M32 internal marker reporter
In short: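 Internal-marker readout from a multiplexed transcription reporter panel. HepG2 cells were transfected with GAL4-UAS reporter units, treated 24 hours, and reporter transcript levels determined by fluorescence after RT-PCR and capillary separation.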

[6] = biological target: Nuclear receptor subfamily 4 group A member 2 (Homo sapiens) (UniProt P43354); assay: ATG_NURR1_TRANS: Attagene TRANS-FACTORIAL HepG2 Assay for human Nuclear Receptor Related Protein 1 (NURR1) (AID 2282985; active = hit-call score of the fitted dose curve at least 0.9, where 1 is the maximum); details: HepG2 Attagene TRANS reporter, mRNA readout
Sequence of Nuclear receptor subfamily 4 group A member 2 (Homo sapiens) (P43354 whole entry, looked up): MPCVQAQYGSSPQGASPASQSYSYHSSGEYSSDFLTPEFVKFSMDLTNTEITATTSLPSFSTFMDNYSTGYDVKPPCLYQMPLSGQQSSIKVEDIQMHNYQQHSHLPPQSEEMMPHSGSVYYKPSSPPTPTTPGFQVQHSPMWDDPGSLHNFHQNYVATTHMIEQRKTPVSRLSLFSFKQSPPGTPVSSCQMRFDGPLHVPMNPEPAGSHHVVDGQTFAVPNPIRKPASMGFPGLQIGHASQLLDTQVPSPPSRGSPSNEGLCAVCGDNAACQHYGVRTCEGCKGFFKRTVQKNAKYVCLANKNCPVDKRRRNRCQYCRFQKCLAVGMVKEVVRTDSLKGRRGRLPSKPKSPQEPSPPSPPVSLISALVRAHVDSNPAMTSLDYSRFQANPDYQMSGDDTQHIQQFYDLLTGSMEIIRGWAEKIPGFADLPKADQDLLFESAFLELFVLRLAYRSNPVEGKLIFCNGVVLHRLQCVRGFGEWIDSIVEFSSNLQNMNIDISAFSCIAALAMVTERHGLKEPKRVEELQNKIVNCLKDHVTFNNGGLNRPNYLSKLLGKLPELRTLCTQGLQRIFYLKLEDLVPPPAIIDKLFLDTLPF
In short: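 Endpoint: reporter mRNA increase relative to DMSO. HepG2 cells transfected with reporter units, treated 24 h; RNA processed by RT-PCR, labelling, HpaI digestion and capillary electrophoresis.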

[7] = biological target: Transcriptional activator Myb (Homo sapiens) (UniProt P10242); assay: ATG_Myb_CIS: Attagene CIS-FACTORIAL HepG2 Assay for human Myeloblastosis (Myb) Proto-Oncogene Transcription Factor (AID 2282986); details: HepG2 Attagene CIS-FACTORIAL Myb reporter transcription; actives raise or lower the signal
Sequence of Transcriptional activator Myb (Homo sapiens) (P10242 whole entry, looked up): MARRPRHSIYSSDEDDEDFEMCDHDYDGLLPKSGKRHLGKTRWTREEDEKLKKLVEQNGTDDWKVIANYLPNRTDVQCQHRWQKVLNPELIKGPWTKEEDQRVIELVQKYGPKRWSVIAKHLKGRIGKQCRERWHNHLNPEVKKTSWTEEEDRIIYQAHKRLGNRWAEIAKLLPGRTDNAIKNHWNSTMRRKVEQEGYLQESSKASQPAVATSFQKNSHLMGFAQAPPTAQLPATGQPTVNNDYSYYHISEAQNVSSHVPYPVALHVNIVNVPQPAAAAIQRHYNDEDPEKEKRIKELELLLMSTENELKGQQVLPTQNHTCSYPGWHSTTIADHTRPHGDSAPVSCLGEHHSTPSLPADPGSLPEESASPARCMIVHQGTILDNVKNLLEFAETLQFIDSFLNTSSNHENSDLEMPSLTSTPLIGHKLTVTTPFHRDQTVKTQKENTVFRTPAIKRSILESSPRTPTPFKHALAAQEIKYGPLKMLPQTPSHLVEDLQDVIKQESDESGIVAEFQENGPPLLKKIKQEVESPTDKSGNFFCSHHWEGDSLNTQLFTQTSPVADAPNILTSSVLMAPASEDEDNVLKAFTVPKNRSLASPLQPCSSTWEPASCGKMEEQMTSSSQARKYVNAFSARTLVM
In short: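 Multiplexed cis-reporter system in HepG2: transient transfection, 24 h treatment, mRNA readout by RT-PCR and capillary electrophoresis. Both increases and decreases are scored versus DMSO negative control.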

[8] = biological target: Nuclear respiratory factor 1 (Homo sapiens) (UniProt Q16656); assay: ATG_NRF1_CIS: Attagene CIS-FACTORIAL HepG2 Assay for human Nuclear Respiratory Factor 1 (NRF1) Orphan Gene (AID 2282987); details: HepG2 NRF1 cis-element reporter, Attagene multiplex; actives raise or lower the signal
Sequence of Nuclear respiratory factor 1 (Homo sapiens) (Q16656 whole entry, looked up): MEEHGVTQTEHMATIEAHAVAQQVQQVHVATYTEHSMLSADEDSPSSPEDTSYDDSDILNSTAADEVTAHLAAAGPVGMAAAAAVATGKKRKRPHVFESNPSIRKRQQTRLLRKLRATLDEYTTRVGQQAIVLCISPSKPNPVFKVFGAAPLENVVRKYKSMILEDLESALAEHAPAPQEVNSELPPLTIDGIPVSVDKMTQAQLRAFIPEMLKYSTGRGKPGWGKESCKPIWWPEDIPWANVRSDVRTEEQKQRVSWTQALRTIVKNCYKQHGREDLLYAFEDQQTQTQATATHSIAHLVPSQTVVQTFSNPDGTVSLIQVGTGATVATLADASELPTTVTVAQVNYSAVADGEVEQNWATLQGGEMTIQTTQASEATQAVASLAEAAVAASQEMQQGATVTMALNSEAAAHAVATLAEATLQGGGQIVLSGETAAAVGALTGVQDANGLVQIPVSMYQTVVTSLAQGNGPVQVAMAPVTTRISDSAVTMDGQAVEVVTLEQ
In short: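 Endogenous factor activity was captured via cis-element-driven reporter transcripts in HepG2 cells. Following 24 h chemical treatment, transcripts were quantified by RT-PCR and capillary electrophoresis.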

[9] = ATG_NFI_CIS: Attagene CIS-FACTORIAL HepG2 Assay for human Nuclear Factor I (NFI) (AID 2282989); details: HepG2 cis-regulatory reporter, NFI response element transcription; actives raise or lower the signal
In short: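 Reporter transcripts were measured by RT-PCR with fluorescent primer extension and capillary electrophoresis 24 h post-treatment. HepG2 cells carried transiently transfected cis-regulated reporter constructs reporting endogenous factor activity; gain or loss fitted against DMSO baseline.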

[10] = biological target: Myc proto-oncogene protein (Homo sapiens) (UniProt P01106); assay: ATG_Myc_CIS: Attagene CIS-FACTORIAL HepG2 Assay for human Myelocytomatosis (Myc) Proto-Oncogene Transcription Factor (AID 2282990); details: HepG2, Attagene cis-reporter transcription factor activity; actives raise or lower the signal
Sequence of Myc proto-oncogene protein (Homo sapiens) (P01106 whole entry, looked up, the tested form may be a part): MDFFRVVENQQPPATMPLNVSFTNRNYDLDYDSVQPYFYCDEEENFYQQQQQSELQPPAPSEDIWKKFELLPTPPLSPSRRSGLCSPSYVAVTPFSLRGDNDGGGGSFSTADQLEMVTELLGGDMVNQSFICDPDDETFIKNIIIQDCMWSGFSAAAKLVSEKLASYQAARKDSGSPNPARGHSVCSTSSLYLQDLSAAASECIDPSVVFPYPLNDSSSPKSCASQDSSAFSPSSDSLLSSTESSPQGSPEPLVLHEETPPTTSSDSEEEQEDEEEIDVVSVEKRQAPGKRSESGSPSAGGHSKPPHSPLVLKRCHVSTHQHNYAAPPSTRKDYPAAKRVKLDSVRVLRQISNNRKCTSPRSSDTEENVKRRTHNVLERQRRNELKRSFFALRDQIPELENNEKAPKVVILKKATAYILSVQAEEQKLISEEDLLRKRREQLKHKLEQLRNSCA
In short: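 Read-out: fluorescent reporter mRNA fragments resolved by capillary electrophoresis after RT-PCR. Human HepG2 liver cells carried transfected cis-element reporter units and were dosed for 24 h. Gain or loss of signal fitted relative to DMSO baseline.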

[11] = ATG_NF_kB_CIS: Attagene CIS-FACTORIAL HepG2 Assay for human Nuclear Factor Kappa B (NF-kB) (AID 2282991); details: HepG2 Attagene cis-factorial NF-kB reporter mRNA; actives raise or lower the signal
In short: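 After 24 h compound incubation, transfected HepG2 cells yield total RNA; reporter cDNA is PCR-amplified, end-labelled with 6-FAM, HpaI-digested and analysed on a genetic analyser. Endogenous factor activity, DMSO-referenced bidirectional fit.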

[12] = ATG_NRF2_ARE_CIS: Attagene CIS-FACTORIAL HepG2 Assay for human Nuclear Factor Erythroid 2 Related Factor 2 (NFR2) response to Antioxidant Response Elements (ARE) (AID 2282992); details: HepG2 Attagene ARE/NRF2 reporter, transcription factor activity; actives raise or lower the signal;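 for AC50: reporter mRNA level measured by RT-PCR and capillary electrophoresis fluorescence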
In short: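 Endogenous transcription factor activity in human liver HepG2 cells is tracked via a cis-element-driven reporter within a multiplexed set. mRNA induction is read by RT-PCR and capillary electrophoresis after 24 h, with DMSO as baseline.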

[13] = ATG_Oct_MLP_CIS: Attagene CIS-FACTORIAL HepG2 Assay for human Octamer-Binding Transcription Factor (Oct) (AID 2282993); details: HepG2 Attagene cis-factorial Oct reporter, mRNA; actives raise or lower the signal
In short: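 Readout is reporter transcript level from RT-PCR with fluorescent primer extension and capillary electrophoresis, fitted in both directions against DMSO. Transfected HepG2 reporter units report endogenous factor activity after 24 h dosing.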

[14] = biological target: Cellular tumor antigen p53 (Homo sapiens) (UniProt P04637); assay: ATG_p53_CIS: Attagene CIS-FACTORIAL HepG2 Assay for human p53 Transcription Factor (AID 2282994); details: HepG2 p53 cis-element reporter, Attagene mRNA; actives raise or lower the signal
Sequence of Cellular tumor antigen p53 (Homo sapiens) (P04637 whole entry, looked up, the tested form may be a part): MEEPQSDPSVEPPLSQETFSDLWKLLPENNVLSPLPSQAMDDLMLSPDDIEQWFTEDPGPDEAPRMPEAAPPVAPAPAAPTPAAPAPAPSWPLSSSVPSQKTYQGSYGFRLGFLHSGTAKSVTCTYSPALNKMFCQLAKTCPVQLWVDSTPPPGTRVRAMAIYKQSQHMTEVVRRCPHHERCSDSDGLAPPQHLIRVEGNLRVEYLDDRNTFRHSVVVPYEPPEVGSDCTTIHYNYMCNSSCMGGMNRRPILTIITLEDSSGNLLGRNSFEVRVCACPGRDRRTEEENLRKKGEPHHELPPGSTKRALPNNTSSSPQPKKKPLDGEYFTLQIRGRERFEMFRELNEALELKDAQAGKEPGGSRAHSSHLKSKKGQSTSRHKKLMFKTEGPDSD
In short: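 Steps: transfect HepG2 with multiplexed cis reporter constructs; dose chemicals 24 h; extract RNA, reverse-transcribe, PCR-amplify reporter sequences; FAM-label, HpaI-digest, resolve fragments by CE. Activity fitted both directions relative to DMSO.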

[15] = biological target: Oxysterols receptor LXR-alpha (Homo sapiens) (UniProt Q13133); assay: ATG_LXRa_TRANS: Attagene TRANS-FACTORIAL HepG2 Assay for human Liver X Receptor alpha (LXRa) (AID 2282980; active = hit-call score of the fitted dose curve at least 0.9, where 1 is the maximum); details: HepG2 Attagene TRANS reporter, LXRa transactivation
Sequence of Oxysterols receptor LXR-alpha (Homo sapiens) (Q13133 whole entry, looked up, the tested form may be a part): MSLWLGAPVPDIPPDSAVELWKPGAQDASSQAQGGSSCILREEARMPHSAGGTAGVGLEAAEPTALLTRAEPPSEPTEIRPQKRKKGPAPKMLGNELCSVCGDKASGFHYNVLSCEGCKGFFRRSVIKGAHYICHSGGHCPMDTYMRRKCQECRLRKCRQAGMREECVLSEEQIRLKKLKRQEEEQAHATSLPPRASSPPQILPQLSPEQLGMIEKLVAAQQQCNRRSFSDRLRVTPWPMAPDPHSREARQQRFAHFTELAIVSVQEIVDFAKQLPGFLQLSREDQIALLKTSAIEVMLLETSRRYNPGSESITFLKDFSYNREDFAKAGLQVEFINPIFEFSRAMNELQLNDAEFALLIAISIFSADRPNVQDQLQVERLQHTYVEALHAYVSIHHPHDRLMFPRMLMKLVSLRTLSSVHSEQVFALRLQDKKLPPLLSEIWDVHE
In short: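 HepG2 cells were transiently transfected with multiplexed reporter units driven by chimeric LXRa–GAL4 fusion proteins, then dosed for 24 h. Reporter mRNA was quantified by RT-PCR, fluorescent labelling and capillary electrophoresis; gain of signal fitted against DMSO baseline.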

[16] = biological target: Hepatocyte nuclear factor 4-alpha (Homo sapiens) (UniProt P41235); assay: ATG_HNF4a_TRANS: Attagene TRANS-FACTORIAL HepG2 Assay for human Hepatocyte Nuclear Factor 4 alpha (HNF4a) (AID 2282982; active = hit-call score of the fitted dose curve at least 0.9, where 1 is the maximum); details: HepG2 HNF4a transactivation reporter, mRNA readout
In short: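 Endpoint reflects transcriptional activation of a GAL4-UAS reporter by an HNF4a-GAL4 chimera in transfected HepG2 cells, 24 h post-dosing. Fluorescence from RT-PCR products separated by capillary electrophoresis; DMSO baseline.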

[17] = BSK_3C_TissueFactor: BioMAP Diversity Plus: 3C Assay for Tissue Factor Biomarker Activity (AID 2282997); details: BioMAP 3C HUVEC, tissue factor biomarker readout; actives raise or lower the signal
In short: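 Readout: Tissue Factor ELISA. Cells: human primary umbilical vein endothelium. Time: 24 h after dosing. Analysis: bidirectional fit, DMSO baseline.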

[18] = BSK_3C_uPAR: BioMAP Diversity Plus: 3C Assay for Urokinase-type plasminogen activator receptor (uPAR) Biomarker Activity (AID 2282998); details: BioMAP 3C HUVEC, uPAR biomarker ELISA; actives raise or lower the signal
In short: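 Cell-surface uPAR on HUVEC (3C system) read by ELISA at 24 h post-treatment, with DMSO as baseline and fitting in both directions. Parallel cultures stained with SRB to flag overt cytotoxicity.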

[19] = BSK_3C_VCAM1: BioMAP Diversity Plus: 3C Assay for Vascular cell adhesion molecule 1 (VCAM1) Biomarker Activity (AID 2282999); details: BioMAP 3C HUVEC, VCAM1 ELISA, cytokine-stimulated; actives raise or lower the signal
In short: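 HUVEC primary cells, 24 h compound exposure; VCAM-1 by ELISA; gain/loss of signal fitted bidirectionally vs DMSO baseline.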

[20] = BSK_4H_Eotaxin3: BioMAP Diversity Plus: 4H Assay for Eotaxin 3 Biomarker Activity (AID 2283000); details: primary human endothelial cells (HUVEC); actives raise or lower the signal;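 note: CCL26 protein level quantified by ELISA in parallel with SRB cytotoxicity check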
In short: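 HUVEC, 24 h post-dose, ELISA for Eotaxin-3/CCL26. Gain or loss of signal fitted bidirectionally vs DMSO baseline.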

Measured: AC50

CCCc1c(OCCCOc2ccc(OCC(=O)O)cc2)ccc(C(C)=O)c1O
active: [6] 100 µM | [8] 100 µM
not listed: [15] | [16] | [17] | [18] | [19] | [20]
inactive: all other assays above

COc1cc(C(C)(C)C)c(O)c(C(C)(C)C)c1
not listed: [5] | [6] | [14] | [16] | [17] | [18] | [19] | [20]
inactive: all other assays above

CCCC(C)C=O (configuration not stated)
inactive: [1] | [2] | [3] | [8] | [9] | [10] | [11] | [12] | [13] | [14]

CC(C)(C#N)c1cc(Cn2cncn2)cc(C(C)(C)C#N)c1
not listed: [6] | [9] | [17] | [18] | [19] | [20]
inactive: all other assays above

CC(C#N)(CCC(=O)O)N=NC(C)(C#N)CCC(=O)O (configuration not stated)
not listed: [5] | [6] | [11] | [16] | [17] | [18] | [19] | [20]
inactive: all other assays above

C#C[C@]1(O)CC[C@H]2[C@@H]3CCC4=Cc5oncc5C[C@]4(C)[C@H]3CC[C@@]21C
active: [15] 26.4 µM | [9] 57.1 µM | [13] 29 µM | [14] 24.7 µM | [18] 6.51 µM
not listed: [3] | [5] | [6] | [7] | [16]
inactive: all other assays above

O=C(Nc1ccccc1)c1cc([N+](=O)[O-])ccc1Cl
active: [12] 34.6 µM | [14] 68.6 µM
not listed: [6] | [16] | [17] | [18] | [19] | [20]
inactive: all other assays above

CCCCNC(=O)NS(=O)(=O)c1ccc(C)cc1
not listed: [4] | [11] | [15] | [16] | [17] | [18] | [19] | [20]
inactive: all other assays above

OCCN1CCNCC1
not listed: [5] | [11] | [15] | [17] | [18] | [19] | [20]
inactive: all other assays above

CCCCCCCCCCCCSC
not listed: [5] | [6] | [11] | [17] | [18] | [19] | [20]
inactive: all other assays above

CSc1nnc(C(C)(C)C)c(=O)[nH]1
not listed: [3] | [4] | [6] | [15] | [17] | [18] | [19] | [20]
inactive: all other assays above

NC(=O)c1ccccc1Cl
inactive: [1] | [2] | [15] | [5] | [6] | [8] | [10] | [11]
active: [9] 61.6 µM | [12] 25.8 µM | [13] 55.1 µM | [14] 143 µM

CC(C)=CCCC(C)CC=O (configuration not stated)
not listed: [3] | [11] | [15] | [17] | [18] | [19] | [20]
inactive: all other assays above

CC1(C)CCC(C)(C)c2cc(C(=O)Nc3ccc(C(=O)O)cc3)ccc21
active: [2] 13 µM | [8] 93.6 µM | [13] 100 µM | [14] 55.1 µM
inactive: [1] | [3] | [4] | [7] | [9] | [10] | [11] | [12]

CN(C)CCCN
not listed: [6] | [15] | [17] | [18] | [19] | [20]
inactive: all other assays above

CC(C)(N)CO
not listed: [5] | [6] | [15] | [16] | [17] | [18] | [19] | [20]
inactive: all other assays above

CC1CCC(C(C)(C)O)CC1 (configuration not stated)
not listed: [4] | [17] | [18] | [19] | [20]
inactive: all other assays above

CCCC(=O)c1cc(O)c(O)cc1O
not listed: [5] | [6] | [16] | [17] | [18] | [19] | [20]
inactive: all other assays above

COc1cc2ncnc(Nc3cccc(Cl)c3)c2cc1OC
active: [11] 40.8 µM | [13] 25 µM | [14] 1.57 µM
not listed: [6] | [9] | [17] | [18] | [19] | [20]
inactive: all other assays above

CCc1c(C)cc(N)c(CC)c1N
not listed: [3] | [4] | [7] | [15]
inactive: all other assays above
